Test results from the supplement of paper PMC10646978.
± gives the standard deviation.

Key:
Details in all cases: modulator concentration 10 µM
[1] = system: RAW-Dual (murine macrophage reporter line); experiment: NF-kB reporter (SEAP) activity fold change vs agonist alone; higher = enhanced NF-kB activity
How it was run: (§1)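 Overnight stimulation with a PRR agonist followed pre-incubation for 1 hour at 37 °C with compound at 10 μM final. This was done in RAW-Dual murine macrophage reporter cells seeded at 50 000 per well in 384-well plates. NF-κB (SEAP, QUANTI-Blue absorbance at 620 nm) and IRF (Lucia luciferase, QUANTI-Luc luminescence) were read from the supernatant. Each reporter's fold change relative to the mean agonist-only control on the same plate was averaged over replicate plates.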

[2] = system: RAW-Dual (murine macrophage reporter line); experiment: IRF reporter (Lucia luciferase) activity fold change vs agonist alone; higher = enhanced IRF activity
How it was run: as §1

[3] = system: RAW-Dual (murine macrophage reporter line); experiment: viability score (confluency relative to resting cells, overnight) (fraction); higher = more viable, active = viable (0.7 or more)
How it was run: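 RAW-Dual macrophages in 384-well plates were exposed overnight to compound at 10 μM final. Confluency was imaged with IncuCyte, and two confluency masks were generated with IncuCyte software over all imaged wells. The viability score is confluency expressed relative to resting cells. Compounds were called viable if both masks exceeded 70% of resting cells.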

[4] = agonist: CpG ODN 1826 0.5 ug/mL

| Compound | NF-kB reporter [1, 4] | NF-kB reporter ([1]; agonist: LPS 0.1 ug/mL) | NF-kB reporter ([1]; agonist: MPLA […]) | IRF reporter ([2]; agonist: 3'3'-cGAMP 10 ug/mL) | IRF reporter ([2]; agonist: LPS 0.1 ug/mL) | IRF reporter ([2]; agonist: MPLA […]) | viability score [3] |
| --- | --- | --- | --- | --- | --- | --- | --- |
| Cc1ccc(C2(O)C=CC(C)(C(Cl)(Cl)Cl)C=C2)cc1 (stereo unspecified) | 0.687 ± 0.054 | 0.974 ± 0.063 | 1.02 ± 0.067 | 0.455 ± 0.093 | 0.989 ± 0.047 | 0.915 ± 0.14 | 1 (active) |
| NNC(=O)CN1C(=O)C2CC=C(Cl)CC2C1=O (stereo unspecified) | 0.984 ± 0.062 | 0.976 ± 0.085 | 0.954 ± 0.035 | 0.999 ± 0.088 | 1.06 ± 0.058 | 0.917 ± 0.18 | 0.999 (active) |
| CCOc1ccc(N=Cc2c(Nc3ccc(OCC)cc3)nc3ccccn3c2=O)cc1 | 1.17 ± 0.13 | 0.984 ± 0.13 | 1.19 ± 0.17 | 0.855 ± 0.051 | 1.23 ± 0.14 | 1.41 ± 0.23 | 1.04 (active) |
| O=C1CN(CCC2=CCCCC2)C2CS(=O)(=O)CC2N1c1ccc(Cl)cc1 (stereo unspecified) | 1.01 ± 0.12 | 1.07 ± 0.089 | 0.849 ± 0.071 | 0.786 ± 0.051 | 0.892 ± 0.078 | 1 ± 0.13 | 1.01 (active) |
| CNCCc1ccccn1.Cl.Cl | 1.19 ± 0.36 | 0.956 ± 0.18 | 0.964 ± 0.08 | 0.946 ± 0.05 | 1.01 ± 0.31 | 1 ± 0.13 | 0.997 (active) |
| O=C(NN=Cc1c(Br)sc2ccccc12)c1cccc(Cl)c1 | 0.972 ± 0.082 | 0.88 ± 0.17 | 1.18 ± 0.056 | 0.738 ± 0.12 | 0.952 ± 0.045 | 1.49 ± 0.1 | 0.887 (active) |
| O.S=c1nc[nH]c2nc[nH]c12 | 0.844 ± 0.037 | 0.902 ± 0.1 | 0.989 ± 0.11 | 0.768 ± 0.035 | 1.23 ± 0.28 | 1.36 ± 0.57 | 0.994 (active) |
| Cc1nnc(C)n1N=Cc1ccc(Cl)c([N+](=O)[O-])c1 | 0.797 ± 0.062 | 0.874 ± 0.091 | 1.2 ± 0.1 | 0.898 ± 0.045 | 1.07 ± 0.072 | 1 ± 0.1 | 0.99 (active) |
| O=C(NC(=S)Nc1ccc2[nH]c(=O)[nH]c2c1)c1ccc(Cl)cc1 | 0.958 ± 0.082 | 1.13 ± 0.075 | 0.95 ± 0.042 | 0.94 ± 0.17 | 1.03 ± 0.043 | 0.994 ± 0.22 | 1 (active) |
| O=C(CCC1CCCC1)Nc1cccc(Cl)c1 | 0.771 ± 0.061 | 0.906 ± 0.1 | 1.15 ± 0.1 | 0.943 ± 0.046 | 1.63 ± 0.11 | 1.87 ± 0.16 | 1 (active) |
| Nc1ccc(OCc2ccccc2)cc1 | 0.977 ± 0.16 | 1.01 ± 0.1 | 0.995 ± 0.12 | 0.635 ± 0.024 | 1.03 ± 0.1 | 1.16 ± 0.17 | 1.01 (active) |
| Cc1[nH]c(=O)c(C#N)cc1-c1ccncc1 | 1.34 ± 0.19 | 1.26 ± 0.28 | 2.34 ± 1.3 | 0.895 ± 0.027 | 1.31 ± 0.15 | 1.34 ± 0.2 | 0.99 (active) |
| COc1ccc(C=NN2CCN(C)CC2)c(OC)c1 | 0.84 ± 0.065 | 0.95 ± 0.047 | 1.04 ± 0.09 | 0.914 ± 0.056 | 1.25 ± 0.08 | 1.33 ± 0.11 | 1.01 (active) |
